Assay [1] deals with Progesterone receptor (Homo sapiens) (UniProt P06401). The experiment in a line: qHTS assay to identify small molecule agonists of the progesterone receptor (PR) signaling pathway (AID 1346784; calls by dose curve; also: nearly all actives have a fitted effect of over 30% in size). Summed up:
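Cells (PR-UAS-bla HEK 293T, GripTite) were plated in assay medium containing 2% charcoal-stripped FBS and incubated 6 hr. Test compounds in DMSO were added for 16 hr at 37C. FRET substrate was then loaded for 2 hr at room temperature before fluorescence reading.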
Background: Quantitative high-throughput screening tests each substance at several concentrations.

Assay [2] has the same target. The experiment in a line: qHTS assay to identify small molecule antagonists of the progesterone receptor (PR) signaling pathway (AID 1346795; active = well fitted inhibition curve with a large enough effect in the signal ratio in the repeat runs, not every such curve was filed as active; the % refers to the signal ratio). Put shortly:
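Antagonist mode: compounds tested against 1 nM (final) promegestone stimulation in HEK293T cells expressing PR-UAS-bla reporter, 16 hr at 37C, 5% CO2; beta-lactamase activity detected via B/G FRET substrate after 2 hr at room temperature.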

Assay [3] in a line: qHTS assay to identify small molecule antagonists of the progesterone receptor (PR) signaling pathway - cell viability counter screen (AID 1346798). Also: series mostly up to about 92 µM; nearly all actives have a fitted effect of over 50% in size. Put shortly:
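Counter screen for cytotoxicity: viability of PR-UAS-bla HEK293T cells was measured with CellTiter-Glo luminescence following 16 hr compound exposure in the presence of R5020.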

Assay [4] in a line: qHTS assay to identify small molecule agonists of the progesterone receptor (PR) signaling pathway - cell viability counter screen (AID 1346799; calls by dose curve; also: nearly all actives have a fitted effect of over 45% in size). Summed up: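 Cells (PR-UAS-bla HEK293T) are plated at 3,000/well in 2% charcoal-stripped FBS medium, rested 6 hr, dosed and incubated 16 hr at 37C. CellTiter-Glo is then added and luminescence measured after 30 min at room temperature.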

The nature of assay [5]: qHTS assay to identify small molecule antagonists of the TGF-beta/Smad signaling pathway - cell viability counter screen (AID 1346824). Also: nearly all actives have a fitted effect of over 50% in size. Put shortly:
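Cytotoxicity counter-screen run in the same wells as the beta-lactamase Smad reporter read: CellTiter-Glo luminescence after 30 min at room temperature. HEK 293T SBE-bla cells had 5 hr compound exposure at 37 C with TGF-beta1 (0.25 ng/mL stock).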

Assay [6] in a line: qHTS assay to identify small molecule agonists of the TGF-beta/Smad signaling pathway - cell viability counter screen (AID 1346829). Also: top concentration of the series differs between compounds; nearly all actives have a fitted effect of over 45% in size. Put shortly:
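SBE-bla HEK 293T cells plated overnight, compound exposure 5 hr at 37 C. Viability read in the same wells by CellTiter-Glo luminescence after 30 min at room temperature, following the beta-lactamase read.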

Assay [7] is described as follows: qHTS assay to identify small molecule agonists of the TGF-beta/Smad signaling pathway (AID 1346859; active = well fitted activation curve with a large enough effect in the signal ratio in the repeat runs, not every such curve was filed as active; the % refers to the signal ratio; also: series mostly up to about 77 µM). Put shortly: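 Reporter line: HEK 293T with stably integrated SBE-controlled beta-lactamase. Compound exposure lasts 5 hr at 37 C and 5% CO2; substrate loading follows for 2 hr at room temperature, with emission read at 460 and 530 nm.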
Assay [8] is described as follows: Human pregnane X receptor (PXR) small molecule agonists, qHTS cell viability counter screen (AID 1346977). Also: nearly all actives have a fitted effect of over 50% in size. Put shortly: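 Cytotoxicity counter screen run in the same wells as the PXR luciferase assay, using PXR-Luc HepG2 cells in charcoal-stripped serum medium. Viability: CellTiter-Fluor fluorescence after 24hr compound treatment.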
Assay [9] in a line: Caspase-3/7 induction in HepG2 cells by small molecules, qHTS assay (AID 1346978). Also: nearly all actives have a fitted effect of over 15% in size. Summed up: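 Caspase-3/7 induction was measured by Caspase-Glo 3/7 luminescence (30 min, room temperature) after a 17 hr compound exposure of wild-type HepG2 cells seeded at 2,000 per well and pre-incubated 5 hr.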
Assay [10] in a line: Caspase-3/7 induction in CHO-K1 cells by small molecules, qHTS cell viability counter screen (AID 1346979). Also: nearly all actives have a fitted effect of over 35% in size. Put shortly: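 Cytotoxicity counter screen run in parallel with the caspase-3/7 assay: CHO-K1 cells, 16hr compound treatment at 37C, then CellTiter-Fluor for 1hr before fluorescence reading.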
Assay [11] in a line: Caspase-3/7 induction in CHO-K1 cells by small molecules, qHTS assay (AID 1346980). Also: nearly all actives have a fitted effect of over 15% in size. Summed up:
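Luminescent Caspase-Glo 3/7 read (30min, room temperature) quantified apoptosis induction. Cells were wild-type CHO-K1, treated with compound for 17hr at 37 C and 5% CO2.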

A short description of assay [12]: Caspase-3/7 induction in HepG2 cells by small molecules, qHTS cell viability counter screen (AID 1346981). Also: series mostly up to about 92 µM; nearly all actives have a fitted effect of over 30% in size. Put shortly:
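HepG2, WT, 2,000 cells/well; 5 hr pre-incubation 37 C/5% CO2; compound pin-transferred from DMSO; 16 hr exposure; CellTiter-Fluor, 1 hr; fluorescence read.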

Assay [13] has as its target Nuclear receptor subfamily 1 group I member 2 (Homo sapiens) (UniProt O75469). Kind of assay: Human pregnane X receptor (PXR) small molecule agonists, qHTS assay (AID 1346982). Also: nearly all actives have a fitted effect of over 35% in size. Put shortly:
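Luciferase signal from ONE-Glo (30 min, room temperature) measured activation of hPXR-driven CYP3A4 reporter expression in PXR-Luc HepG2 cells treated with compounds for 24 hr at 37 C.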

For assay [14], the target named is Cytochrome P450 2D6 (Homo sapiens) (UniProt P10635). Kind of assay: Cytochrome P450 Family 2 Subfamily D Member 6 (CYP2D6) small molecule antagonists: luciferase reporter qHTS assay (AID 1671196). Also: nearly all actives have a fitted effect of over 50% in size. Also: potency is read from the fitted curve at half-maximal effect. Put shortly: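 Read-out is luminescence from luciferin formed by CYP2D6 turnover of a proluciferin substrate, recorded as relative luminescence units. Reactions ran 1 h at room temperature after NADPH regeneration solution was added.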
Sequence of Cytochrome P450 2D6 (Homo sapiens) (P10635 whole entry, looked up): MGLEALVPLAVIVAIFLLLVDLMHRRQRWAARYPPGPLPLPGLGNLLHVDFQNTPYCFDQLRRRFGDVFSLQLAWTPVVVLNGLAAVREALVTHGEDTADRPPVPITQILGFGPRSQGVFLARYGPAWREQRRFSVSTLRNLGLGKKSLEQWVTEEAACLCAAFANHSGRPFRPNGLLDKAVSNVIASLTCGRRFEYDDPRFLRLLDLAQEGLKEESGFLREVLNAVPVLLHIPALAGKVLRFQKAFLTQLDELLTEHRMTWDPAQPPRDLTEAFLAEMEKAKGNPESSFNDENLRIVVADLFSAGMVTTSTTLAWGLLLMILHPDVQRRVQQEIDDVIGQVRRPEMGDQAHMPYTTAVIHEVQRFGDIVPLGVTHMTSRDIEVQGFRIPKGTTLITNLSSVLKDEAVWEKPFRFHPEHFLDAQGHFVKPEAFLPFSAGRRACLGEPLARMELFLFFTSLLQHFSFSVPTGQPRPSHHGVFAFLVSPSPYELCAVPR
On the technique in general: Reporter assays use an easily measured gene product as a stand-in for the process of interest.

For assay [15], the target named is Cytochrome P450 2C19 (Homo sapiens) (UniProt P33261). The experiment in a line: Cytochrome P450 Family 2 Subfamily C Member 19 (CYP2C19) small molecule antagonists: luciferase reporter qHTS assay (AID 1671197). Also: nearly all actives have a fitted effect of over 65% in size. Also: potency is read from the fitted curve at half-maximal effect. Summed up: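 P450-Glo CYP2C19 system: enzyme-substrate mix with compound 10 min at room temperature, then NADPH regeneration solution, 1 h at 37C. Proluciferin-to-luciferin conversion detected by luminescence after 20 min with detection reagent; ketoconazole as positive control.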
Sequence of Cytochrome P450 2C19 (Homo sapiens) (P33261 whole entry, looked up): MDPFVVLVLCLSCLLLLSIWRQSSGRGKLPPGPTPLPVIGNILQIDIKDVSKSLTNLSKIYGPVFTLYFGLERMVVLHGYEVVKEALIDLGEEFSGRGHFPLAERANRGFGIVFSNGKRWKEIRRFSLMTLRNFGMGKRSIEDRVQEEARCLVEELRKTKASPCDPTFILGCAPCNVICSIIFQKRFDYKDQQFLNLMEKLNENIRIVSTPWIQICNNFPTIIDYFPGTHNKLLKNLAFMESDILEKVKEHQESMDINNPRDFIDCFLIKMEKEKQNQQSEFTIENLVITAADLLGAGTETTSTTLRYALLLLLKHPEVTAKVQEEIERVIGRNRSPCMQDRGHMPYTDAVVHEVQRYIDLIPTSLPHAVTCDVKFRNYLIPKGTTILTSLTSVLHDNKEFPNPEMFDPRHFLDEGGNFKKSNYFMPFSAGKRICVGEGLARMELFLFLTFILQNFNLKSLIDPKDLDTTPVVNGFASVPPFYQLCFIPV

Assay [16] deals with Nuclear receptor subfamily 1 group I member 2 (Rattus norvegicus) (UniProt Q9R1A7). The experiment in a line: Rat pregnane X receptor (rPXR) activation by small molecules, qHTS assay (AID 1346983). Also: nearly all actives have a fitted effect of over 20% in size. As to conditions: rPXR luciferase reporter cells, One-Glo luminescence, 24 h; stronger effect = higher value. Put shortly:
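Luminescent readout (One-Glo luciferase, 30 min room temperature) followed 24 hr compound treatment at 37 C of rPXR cells plated 2,000 per well and preincubated 5hr; qHTS format with compounds delivered in DMSO.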

The target in assay [17] is Nuclear receptor subfamily 1 group I member 2 (Homo sapiens) (UniProt O75469). The experiment in a line: Human pregnane X receptor (PXR) activation by small molecules, qHTS assay (AID 1346985). Also: nearly all actives have a fitted effect of over 40% in size. Summed up: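 DPX-2 cells (HepG2 co-transfected with a PXR response element and a CYP3A4-promoter luciferase construct) were seeded at 2,000 per well, rested 5 hr at 37C, then exposed to DMSO-dissolved compounds for 24 hr. Activation was read as luciferase luminescence.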
Sequence of Nuclear receptor subfamily 1 group I member 2 (Homo sapiens) (O75469 whole entry, looked up): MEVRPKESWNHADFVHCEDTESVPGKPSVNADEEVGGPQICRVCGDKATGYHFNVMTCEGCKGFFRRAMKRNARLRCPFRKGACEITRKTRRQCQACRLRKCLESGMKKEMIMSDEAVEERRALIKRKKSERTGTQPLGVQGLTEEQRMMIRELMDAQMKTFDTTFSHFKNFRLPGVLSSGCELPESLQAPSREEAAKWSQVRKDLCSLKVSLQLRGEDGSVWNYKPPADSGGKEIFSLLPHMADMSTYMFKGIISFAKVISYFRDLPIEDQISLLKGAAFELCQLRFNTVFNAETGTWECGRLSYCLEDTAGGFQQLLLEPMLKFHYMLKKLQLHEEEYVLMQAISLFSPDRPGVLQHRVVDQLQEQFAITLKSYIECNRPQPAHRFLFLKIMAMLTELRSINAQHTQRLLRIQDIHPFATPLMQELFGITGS

Assay [18] concerns the target Thyrotropin-releasing hormone receptor (Homo sapiens) (UniProt P34981). The experiment in a line: qHTS assay to identify small molecule agonists of the thyrotropin-releasing hormone receptor (TRHR) signaling pathway (AID 1346891; calls by dose curve;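 also: HEK293 cells expressing TRHR with calcium dye readout; series mostly up to about 58 µM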). Summed up: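 Cells: TRHR-Hek293, seeded and incubated 18 h. Dye loading: 2 h at 37 °C. Compound added from DMSO stock by pin tool. Read-out: kinetic calcium fluorescence over 3 min.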

The target is the same in assay [19]. Kind of assay: qHTS assay to identify small molecule antagonists of the thyrotropin-releasing hormone receptor (TRHR) signaling pathway (AID 1346877; active = well fitted inhibition curve with a large enough effect in the repeat runs, not every such curve was filed as active; also: series mostly up to about 51 µM). Put shortly:
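Intracellular calcium fluorescence, read kinetically every second over 3 min, reports TRH-evoked signalling in HEK293 cells carrying TRHR. Test compounds were added 5 min ahead of a 1 nM TRH challenge.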

In assay [20] the target is Nuclear receptor subfamily 1 group I member 2 (Homo sapiens) (UniProt O75469). The experiment in a line: CYP3A4 induction through human pregnane X receptor (PXR) by small molecules, qHTS assay (AID 1346984). Also: nearly all actives have a fitted effect of over 40% in size. Summed up: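 Luminescence readout: luciferase signal after One-Glo (30 min, room temperature), following 3 h at 37C with 3uM final Luciferin-IPA P450 substrate. Cells were DPX-2 (HepG2, PXR/CYP3A4-luc co-transfected) dosed for 24 h.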

The structures appear in SMILES notation. Unmarked numbers belong to inactive results. Inconclusive results are not listed. Activity calls are given as the source filed them. Unless noted, calls follow the shape of the dose curve; as a rule, active = well fitted curve in the direction sought with a large enough effect in the repeat runs; inconclusive = weak or mixed curves; inactive = no such curve, though single readings can be large; an effect the other way counts as inactive or inconclusive.
% is scaled to controls: 0 for no effect and ±100 for the full control effect.

Sequence of Progesterone receptor (Homo sapiens) (P06401 whole entry, looked up): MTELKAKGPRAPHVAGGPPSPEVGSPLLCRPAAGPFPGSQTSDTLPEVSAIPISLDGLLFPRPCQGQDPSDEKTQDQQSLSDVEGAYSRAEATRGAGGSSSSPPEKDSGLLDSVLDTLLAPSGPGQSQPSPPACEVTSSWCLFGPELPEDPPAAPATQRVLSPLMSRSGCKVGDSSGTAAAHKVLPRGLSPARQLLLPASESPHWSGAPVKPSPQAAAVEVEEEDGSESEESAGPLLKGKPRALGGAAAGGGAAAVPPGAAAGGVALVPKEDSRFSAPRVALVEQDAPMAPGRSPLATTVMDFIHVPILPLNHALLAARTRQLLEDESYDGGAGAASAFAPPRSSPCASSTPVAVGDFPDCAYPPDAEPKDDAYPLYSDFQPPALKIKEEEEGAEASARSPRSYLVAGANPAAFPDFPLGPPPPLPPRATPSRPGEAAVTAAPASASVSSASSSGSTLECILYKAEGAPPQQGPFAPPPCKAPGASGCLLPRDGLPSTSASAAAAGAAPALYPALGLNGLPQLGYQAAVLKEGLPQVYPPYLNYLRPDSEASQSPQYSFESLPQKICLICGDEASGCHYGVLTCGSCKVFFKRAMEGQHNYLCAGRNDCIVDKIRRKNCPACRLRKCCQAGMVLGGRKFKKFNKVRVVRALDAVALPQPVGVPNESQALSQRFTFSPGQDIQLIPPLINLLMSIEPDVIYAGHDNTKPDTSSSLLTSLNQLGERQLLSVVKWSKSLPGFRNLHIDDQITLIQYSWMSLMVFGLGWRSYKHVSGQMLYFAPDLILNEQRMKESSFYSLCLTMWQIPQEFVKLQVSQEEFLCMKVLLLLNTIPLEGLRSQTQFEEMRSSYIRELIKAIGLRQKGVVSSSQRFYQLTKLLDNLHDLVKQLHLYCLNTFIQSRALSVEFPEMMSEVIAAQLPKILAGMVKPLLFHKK
Sequence of Thyrotropin-releasing hormone receptor (Homo sapiens) (P34981 whole entry, looked up): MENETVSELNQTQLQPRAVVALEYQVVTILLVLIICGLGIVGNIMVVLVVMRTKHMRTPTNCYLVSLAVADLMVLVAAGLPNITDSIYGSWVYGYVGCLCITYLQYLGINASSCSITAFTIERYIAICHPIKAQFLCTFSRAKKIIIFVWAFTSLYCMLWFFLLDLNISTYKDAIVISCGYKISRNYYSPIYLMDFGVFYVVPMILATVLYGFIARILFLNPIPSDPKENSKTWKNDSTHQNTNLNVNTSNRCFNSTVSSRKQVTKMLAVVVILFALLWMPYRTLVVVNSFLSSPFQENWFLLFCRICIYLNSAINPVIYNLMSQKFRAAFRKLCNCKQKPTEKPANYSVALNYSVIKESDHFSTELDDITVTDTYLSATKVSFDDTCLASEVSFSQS
Sequence of Nuclear receptor subfamily 1 group I member 2 (Rattus norvegicus) (Q9R1A7 whole entry, looked up): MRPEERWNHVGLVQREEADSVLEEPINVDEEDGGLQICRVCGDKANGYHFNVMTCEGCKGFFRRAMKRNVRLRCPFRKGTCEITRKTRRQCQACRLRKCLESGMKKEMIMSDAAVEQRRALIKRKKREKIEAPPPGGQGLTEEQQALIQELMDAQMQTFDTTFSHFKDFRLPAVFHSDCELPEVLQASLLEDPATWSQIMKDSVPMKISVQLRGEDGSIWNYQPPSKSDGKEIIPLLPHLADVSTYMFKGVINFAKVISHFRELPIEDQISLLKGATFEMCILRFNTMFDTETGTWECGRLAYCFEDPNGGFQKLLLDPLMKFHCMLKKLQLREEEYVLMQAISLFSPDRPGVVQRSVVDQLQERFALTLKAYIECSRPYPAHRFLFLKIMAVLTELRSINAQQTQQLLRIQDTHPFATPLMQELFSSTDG

On to `O=Cc1ccc(Cl)c(Cl)c1`, for which the Potency result in [1], in [2], in [3], in assay [4], in [8] and in assay [9] was “inactive” in each case. Also, the Potency result in [10], in [12], in [13], in assay [14] and in [15] was “inactive” in each case. Besides, the call in assay [5], in assay [6], in [7] and in [11] was inactive.

In the case of `CCN(C)C(=O)Oc1cccc([C@H](C)N(C)C)c1`, the Potency entry in assay [1], in [2], in assay [3], in assay [4], in assay [8] and in [9] was “inactive” each time. Also, the Potency entry in [10], in assay [12], in [13], in assay [17] and in [15] was “inactive” each time. In addition, the outcome in [5], in [6], in assay [7] and in [11] was inactive. In addition, in [16], the max activation is 7.36%.

For `CCC(C)(CCC(C)C)C(=O)O` (stereo unspecified), the Potency result in [1], in [2], in assay [3], in assay [4], in assay [8] and in assay [9] was “inactive” in each case. Besides, the Potency entry in [10], in assay [12], in [13] and in assay [15] was “inactive” in each case. The compound was called inactive in assay [5], in assay [6], in assay [7] and in assay [11]. The Potency in [14] is 28.3 µM (active).

Turning to `CC(=O)OC(C)OC(=O)C(C)c1ccc(-c2ccccc2)c(F)c1` (stereo unspecified), the Potency result in assay [1], in [2], in [3], in [4], in [8] and in assay [9] was “inactive” throughout. In addition, the Potency result in assay [12] and in assay [13] was “inactive” in each case. Moreover, the compound was classed as inactive in assay [5], in assay [6], in assay [7] and in assay [11]. Further, the Potency in assay [15] was 5.49 µM (active).

On to `O=C1CCCC(=O)O1`, for which the Potency entry in [1], in assay [2], in assay [3], in assay [4], in [8] and in assay [10] was “inactive” throughout. In addition, the Potency result in assay [12] and in assay [15] was “inactive” each time. Besides, the call in assay [5], in [6], in [7], in [18] and in [11] was inactive.

On to `O=C(O)Cc1cn(-c2ccccc2)nc1-c1ccc(Cl)cc1`, for which the Potency result in assay [1], in assay [2], in [3], in [4], in assay [8] and in assay [9] was “inactive” throughout. The Potency result in assay [12], in [13], in [20], in [17] and in assay [14] was “inactive” throughout. The compound was called inactive in [5], in [6], in assay [19], in [18] and in [11]. For the same compound, the max activation in [16] is -1.93%.

Take `O=S(=O)(O)c1ccc2cc(O)c(S(=O)(=O)O)cc2c1`: the Potency result in assay [1], in assay [2], in assay [3], in assay [4], in assay [8] and in [9] was “inactive” in each case. The Potency result in [12] and in [15] was “inactive” throughout. For the same compound, the call in assay [5], in assay [6], in assay [7] and in assay [11] was inactive.

Source of the values: PubChem BioAssay (Tox21).
